# Sampled rows, rich in hits. Any-hit rate of the full collection: about 0.78%.
# PKA-R2B activ: activates the human PKA-R2B holoenzyme complex. actives 0.079% (n = 340,000). activation, % at 11.4 µM. AID 504700. PKA-R2B holoenzyme dissociation, Cy5-IP20 fluorescence polarization; R2B truncated from residue 108, S112A mutant; 0% DMSO only, 100% 113 µM cGMP;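 active = activation above a cutoff set at the mean over all compounds plus 3 SD, cut at about 18% in these data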;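 note: higher means more holoenzyme dissociation and a rise in polarization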
# CR mimetic SO: caloric restriction mimetics inhibiting age-related superoxide in yeast. actives 0.18% (n = 330,000). superoxide response (% of plate mean), % at 10 µM. S. cerevisiae aged cells, superoxide DHE fluorescence; hits give low values;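 active = superoxide response under a set limit, about three screen SD below normal, cut at about 65% in these data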;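 note: yeast aged for seven days with compound at 30 °C before DHE staining; 100% = average MFI of all compound-treated wells on the plate with controls excluded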
# PolyA inhibitor: blocks polyadenylation in yeast reporter cells; S. cerevisiae SKY197-pL101 polyadenylation reporter, beta-gal luminescence; efflux-impaired pdr1/pdr3 knockout yeast; score 100 = 6 SD above DMSO; activity score, % at 12 µM; actives 0.02% (n = 300,000); AID 1875;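 active = lowest replicate activity score at least 50, where 100 means six control SD above control mean; inconclusive = lowest score under 50 but half or more replicates reach 50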;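 note: yeast exposed to compound for 9 h at 30 °C; higher score means more reporter readthrough which indicates perturbed polyadenylation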
# V-ATPase pHluor: alters yeast V-ATPase proton transport; response, % at 10 µM; S. cerevisiae, pHLuorin cytosolic pH fluorescence; actives 0.37% (n = 350,000); in the data active = response mostly above about 7.3%, no sharp cut-off; inactive = mostly below about 5.4%; note: actives read high
# PKA-R1A activ: activators of PKA-R1A complex | PKA-R1A dissociation, Cy5-IP20 fluorescence polarization; scaled: DMSO 0%, 113 µM cGMP 100% | activation, % at 11.4 µM | actives 0.083% (n = 340,000) | AID 504707;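 active = percent activation above the mean of all tested compounds plus 3 SD, cut at about 19% in these data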;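 note: higher means more PKAc released from R1A so a rise in polarization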
# GASC-1 inh: inhibitors of human GASC-1 (JMJD2C) demethylase. Q9H3R0. actives 0.069% (n = 330,000). inhibition, % at 2.35 µM. GST-JMJD2C(1-420) H3K9me3 demethylation, DELFIA europium;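 active = more than half of a compound's replicate wells show inhibition beyond 50%, single wells judged on their own value; inconclusive = some, but no more than half, of replicates pass 50% inhibition; inactive = no replicate passes 50% inhibition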;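 note: signal counts dimethyl H3K9 product captured on neutravidin plate; 0% = median of DMSO wells and 100% = 0.3 times that DMSO median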
# Target sequence (Q9H3R0 1-420 limits assumed): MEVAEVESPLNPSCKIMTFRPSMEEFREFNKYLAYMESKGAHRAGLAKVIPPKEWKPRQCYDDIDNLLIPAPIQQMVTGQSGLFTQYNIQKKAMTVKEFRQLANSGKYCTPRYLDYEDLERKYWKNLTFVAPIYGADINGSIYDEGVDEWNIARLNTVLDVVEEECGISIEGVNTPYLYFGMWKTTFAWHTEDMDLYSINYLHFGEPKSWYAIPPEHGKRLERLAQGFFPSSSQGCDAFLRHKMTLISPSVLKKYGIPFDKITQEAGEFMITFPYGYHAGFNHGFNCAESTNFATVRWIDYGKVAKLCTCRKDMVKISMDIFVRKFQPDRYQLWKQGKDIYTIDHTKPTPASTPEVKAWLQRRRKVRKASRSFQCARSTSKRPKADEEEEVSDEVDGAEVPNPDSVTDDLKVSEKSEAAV
# CR mimetic CP: yeast aging superoxide inhibition, cherry pick confirmation; AID 434994; S. cerevisiae aging, superoxide DHE fluorescence; hits give low values; shares compounds with CR mimetic SO; actives 1% (n = 850); superoxide response (% of plate), % at 10 µM;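 active = superoxide signal below 65% of the plate average of sample wells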;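 note: cells aged with compound for 7 days at 30 degrees C before staining; 100% equals mean DHE fluorescence of all compound wells on the plate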
# DHE fluor count: counter-screen for compounds affecting DHE oxidation and fluorescence in yeast; AID 435000; fluorescence response, % at 10 µM; S. cerevisiae BY4741, flow cytometry; hits give low values; shares compounds with CR mimetic SO; 850 tested, under 10 active;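 active = fluorescence response below 15%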;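 note: percent of the mean fluorescence averaged over all compound wells on the plate; lower means stronger quenching of DHE signal or ROS scavenging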
# * hit, by the source's call; ? = inconclusive; . = not tested or not shown.
SMILES,PKA-R2B activ,CR mimetic SO,PolyA inhibitor,V-ATPase pHluor,PKA-R1A activ,GASC-1 inh,CR mimetic CP,DHE fluor count
COc1c(C)cc(S(=O)(=O)N2CCCC2)c(C)c1C,3,109,-12,-2,-3,-1,97,95
Cc1ccc(NC(=O)CN2CCN(c3ccccn3)CC2)c(Cl)c1,1,82,-10,5,1,-4,114,130
COc1ccccc1-c1nnc(NC(=O)c2ccc(S(=O)(=O)N3CCCC3)cc2)o1,-7,101,-10,3,-18,-5,116,106
COc1cc(C)c(S(=O)(=O)N2CCCC2)cc1C(C)C,-4,91,-20,3,0,-20,92,90
C=CCN(CC=C)CC(O)Cn1c2ccccc2c2ccccc21 (stereo not given),7,97,-4,0,1,3,92,98
CCCNS(=O)(=O)c1ccc(OCC(=O)OC)cc1,0,97,-6,5,-5,10,.,.
CCOc1ccc(C(=O)N2CCN(c3cccc(Cl)c3)CC2)cc1,2,115,-9,1,6,2,104,89
CCOc1ccc2nc(NCCCNS(=O)(=O)c3ccccc3)c(C#N)cc2c1,4,65*,-12,-3,-11,6,100,92
COCCn1c(SCC(=O)Nc2ccc(NC(C)=O)cc2)nc2ccccc2c1=O,4,51*,6,-1,-8,-5,97,103
COc1ccc(/C=N/NC(=O)c2cccnc2)cc1,-6,54*,-6,4,6,-7,95,99
Cn1c2ccccc2c(=O)c2c(=O)n(C3CCCCC3)c(-c3cccs3)nc21,-2,65*,-13,0,-3,-2,110,98
COc1ccc(-n2ncc3c(NCC(C)C)ncnc32)cc1,2,78,-7,3,-1,1,117,106
COc1ccc(C(=O)N2CCOC2CNC(=O)C(=O)NCc2ccccn2)cc1 (stereo not given),1,.,.,0,11,.,.,.
Cc1ccc(F)cc1NC(=O)CN1CCN(c2ccccn2)CC1,-5,97,15,5,-1,-2,106,89
CCCn1c(=O)c(C(=O)NNC(=O)c2ccc(Cl)cc2Cl)c(O)c2ccccc21,-6,60*,30,-2,-3,5,107,105
CSc1ncc(Cl)c(C(=O)Nc2ccccc2C)n1,-8,103,7,1,-14,-2,101,107
COc1cccc(NC(=O)c2nc(SC)ncc2Cl)c1,13,106,-20,0,-11,-2,116,123
COCCn1c(SCC(=O)Nc2cc(C)cc(C)c2)nc2ccccc2c1=O,-19,100,6,-4,-15,-2,.,.
CN1CCN(C2=Cc3cc(Cl)ccc3Sc3cc(F)ccc32)CC1,-6,60*,-24,-1,10,-8,94,93
CCN(C(=O)COc1ccccc1)c1nnc(-c2cccnc2)s1,5,83,-6,26*,-1,?,.,.
COc1cc(OC)cc(-c2nnc(SCC(=O)N(C(C)C)C(C)C)o2)c1,0,85,-5,-3,7,7,102,92
CCCCn1c(N)c(N(CC(C)C)C(=O)c2ccc(-c3ccc(C(C)=O)cc3)o2)c(=O)[nH]c1=O,2,65*,-11,2,-7,-4,110,103
Cc1cc(NC(=O)CNCC(c2ccccc2)N(C)C)c([N+](=O)[O-])cc1C (stereo not given),7,43*,-3,-2,2,-4,91,94
CCN(CC)C(=O)c1ccc(/C=C/c2c[nH]c3ccccc23)[n+](C)c1,-3,95,-3,-4,6,-19,.,.
CS(=O)(=O)c1cccc(-c2nnc(NC(=O)c3ccc(S(=O)(=O)N4CCCC4)cc3)o2)c1,-1,103,4,1,-2,-5,.,.
SMILES,PKA-R2B activ,CR mimetic SO,PolyA inhibitor,V-ATPase pHluor,PKA-R1A activ,GASC-1 inh,CR mimetic CP,DHE fluor count
CCOc1cc(S(=O)(=O)N2CCCC2)c(C)cc1C,8,99,-11,2,9,-3,104,104
CC(NC(=O)c1ccc(Cl)cc1)C(=O)NC1=NCCS1 (stereo not given),-7,90,-8,6,-3,9,.,.
COc1ccccc1N1CCN(C(=O)CNS(=O)(=O)c2ccc(Br)s2)CC1,-3,102,-4,-3,2,-9,.,.
N#C/C(=C/c1cccs1)c1nc2ccccc2[nH]1,3,60*,1,-5,4,-26,111,107
Cc1cc(C)n2nc(-c3cccc(Br)c3)cc2n1,-11,101,-7,5,-24,-1,103,94
CCOC(=O)C=C(C(=O)OCC)C(=O)OCC,-7,.,.,9,-2,.,.,.
c1ccc(COc2ccc(CNCc3cccnc3)cc2)cc1,-5,97,-11,-1,-5,-7,.,.
CC1CCN(CCC(=O)Nc2ccc3c(c2)OCCO3)CC1,.,63*,5,.,.,3,117,110
COc1ccc(CNN2CCCCC2C(=O)Nc2ccc(OC)c(OCC(C)C)c2)cc1OC (stereo not given),7,100,4,-3,-1,-2,.,.
Cn1cc(CN2CCCC(CO)(Cc3cccc(Cl)c3)C2)cn1 (stereo not given),2,101,-3,-4,-9,1,.,.
N#Cc1ccccc1NC(=O)CN1CCN(c2ccccn2)CC1,8,98,?,4,18,-2,109,100
O=C(CSc1ccc(-c2nc3ccccc3[nH]2)cn1)Nc1ccc(S(=O)(=O)N2CCCC2)cc1,-4,64*,-3,2,-2,3,119,109
OC(CN1CCNCC1)Cn1c2ccccc2c2ccccc21 (stereo not given),5,102,9,7,-4,-6,.,.
Cc1ccc(C(=O)SC2=NCCS2)cc1,-5,58*,15,-2,-15,-5,101,110
COc1ccc(CNC(=O)C/C(C)=N/NC(=O)COc2ccc(C)cc2Br)cc1,-1,117,6,-1,-5,11,.,.
Cc1cc(NS(=O)(=O)c2ccccc2)cc(Cl)c1O,6,103,6,-5,-4,-7,87,91
O=C(O)c1cnc2ccccc2n1,-4,64*,0,1,-1,-5,71,94
N#C/C(=C/c1ccc(N2CCCCC2)o1)C(=O)Nc1ccc(Cl)cc1,-9,89,-15,-1,-6,-1,.,.
